Assay [1] is described as follows: HepG2 liver cancer cell viability effects, profiling panel, resazurin fluorescence, 24 h, PK04 Diversity Set (AID 1172). To be noted: higher = more signal.
Assay [2] in a line: basal S. cerevisiae growth modulation, no modifier, primary screen, OD600, strain BY4716, 24 h, basal condition (AID 1173). To be noted: OD600, 24 h, higher = more signal, called active from +8 up or from −8 down.
Assay [3] is described as follows: MM1S myeloma cell viability, profiling panel, resazurin fluorescence, basal, 24 h, PK04 Diversity Set (AID 1174).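 Note: MM1S multiple myeloma cell line.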 To be noted: higher = more signal, called active from +8 up or from −8 down. (In general: The colour change of resazurin is a common sign of viable cells or microbes.)
Assay [4] has as its target Dihydroorotate dehydrogenase (quinone), mitochondrial (Plasmodium falciparum (isolate 3D7)) (UniProt Q08210). The assay is described as follows: PfDHODH enzyme inhibitors, primary screen, biochemical, C-terminal His tag, absorbance 600 nm (AID 1175).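 Note: recombinant parasite enzyme with a five histidine tag at its C terminus.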 To be noted: DCIP absorbance 600 nm, higher = more signal, called active from +8 up or from −8 down.
Assay [5] can be described thus: P. aeruginosa biofilm formation inhibitors, primary screen, strain PAO1, LB-PBS medium, absorbance 600 nm (AID 1176). To be noted: P. aeruginosa PAO1 growth/biofilm, A600, 12 h; higher = more signal.
Assay [6] can be described thus: S. cerevisiae RM11-1a growth modifiers, primary screen, strain RM11-1a, OD600, basal, 24 h (AID 1177).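 Note: cultures grown under basal conditions with no added stressor.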 To be noted: OD600, 24 h, higher = more signal, called active from +8 up or from −8 down.
The nature of assay [7]: E. coli acrAB mutant growth effects, primary screen, E. coli filamentation inducers, strain DRC39, OD650, 24 h (AID 1178).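 Note: growth measured as culture turbidity by optical density at 650 nm.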 To be noted: higher = more signal, called active from +8 up or from −8 down.
Assay [8] is described as follows: E. coli acrAB mutant growth effects, primary screen, E. coli filamentation inducers, strain DRC39, OD650, 48 h (AID 1179).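 Note: screen aims at cell division blockers that make cells filament.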 To be noted: E. coli DRC39 delta-acrAB growth, higher = more signal, called active from +8 up or from −8 down.
Assay [9] is described as follows: RPMI8226 myeloma cell viability, profiling panel, resazurin fluorescence, basal, 24 h, PK04 Diversity Set (AID 1180).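 Note: RPMI8826 multiple myeloma cell line at 5000 cells per well.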 To be noted: higher = more signal.
The target in assay [10] is E3 ubiquitin-protein ligase XIAP (Homo sapiens) (UniProt P98170). The assay is described as follows: XIAP binders, primary screen, biophysical, small-molecule microarray, fluorescence 635 nm (AID 1181).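 Note: score merges 667 nm emission and signal to noise over triplicate slides.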 To be noted: small-molecule microarray binding, higher = more signal.
Chain of E3 ubiquitin-protein ligase XIAP (Homo sapiens) (P98170 whole entry, looked up): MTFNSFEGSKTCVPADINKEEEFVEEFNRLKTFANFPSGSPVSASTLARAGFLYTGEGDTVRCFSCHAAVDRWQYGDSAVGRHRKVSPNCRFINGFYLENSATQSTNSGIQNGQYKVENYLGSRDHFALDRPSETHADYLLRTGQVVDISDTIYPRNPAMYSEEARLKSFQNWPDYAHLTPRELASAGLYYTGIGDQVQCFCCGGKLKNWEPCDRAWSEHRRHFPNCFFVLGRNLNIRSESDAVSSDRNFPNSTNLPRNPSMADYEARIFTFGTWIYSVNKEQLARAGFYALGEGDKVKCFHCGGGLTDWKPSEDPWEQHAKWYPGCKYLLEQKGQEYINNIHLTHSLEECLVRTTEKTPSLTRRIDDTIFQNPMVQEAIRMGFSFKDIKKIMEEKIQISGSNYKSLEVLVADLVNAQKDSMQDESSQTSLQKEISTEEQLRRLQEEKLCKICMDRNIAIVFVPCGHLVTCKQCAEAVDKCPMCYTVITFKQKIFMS
In assay [11] the test system is XIP peptide (Xip251-270) binding. The assay is described as follows: small-molecule binders of XIP peptide, primary screen, biochemical, small-molecule microarray, fluorescence 635/667 nm, 0.1 µg/mL protein (AID 1182). To be noted: fluorescent protein binding, 635 nm, higher = more signal, called active from +8 up or from −8 down.
Assay [12] concerns XIP peptide (Xip251-270). The assay is described as follows: small-molecule binders of XIP peptide, primary screen, biochemical, small-molecule microarray, fluorescence 635/667 nm, 0.5 µg/mL protein (AID 1183). To be noted: small-molecule microarray binding, fluorescence 635 nm; higher = more signal.
The nature of assay [13]: Plasmodium falciparum growth inhibition, primary screen, strain 3D7, DAPI fluorescence, 100 nL (AID 1184).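 Note: parasites grown inside human red blood cells in medium with human serum.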 To be noted: P. falciparum 3D7 growth, 3 d, higher = more signal.
The target of assay [14] is Homeobox protein Hox-A13 (Mus musculus) (UniProt Q62424). The assay is described as follows: inhibitors of HoxA13-DNA binding, primary screen, biochemical, fluorescence polarization, labeled oligonucleotide (AID 1185). To be noted: 15 min, higher = more signal, called active from +8 up or from −8 down.
Chain of Homeobox protein Hox-A13 (Mus musculus) (Q62424 whole entry, looked up): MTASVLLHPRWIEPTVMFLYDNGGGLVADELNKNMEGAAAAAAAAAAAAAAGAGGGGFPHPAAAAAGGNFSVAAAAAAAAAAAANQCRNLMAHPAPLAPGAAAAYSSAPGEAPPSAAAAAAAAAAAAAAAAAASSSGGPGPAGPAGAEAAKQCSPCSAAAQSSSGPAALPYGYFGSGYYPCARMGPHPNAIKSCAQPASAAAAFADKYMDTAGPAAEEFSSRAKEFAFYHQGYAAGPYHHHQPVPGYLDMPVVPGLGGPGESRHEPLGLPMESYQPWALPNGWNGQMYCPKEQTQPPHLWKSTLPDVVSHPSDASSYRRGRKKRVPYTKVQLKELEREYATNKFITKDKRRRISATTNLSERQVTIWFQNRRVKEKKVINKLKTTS
Assay [15] can be described thus: inhibitors of hydroxyurea-induced Chk1 phosphorylation, primary screen, imaging, HeLa, phospho-Chk1 antibody, percent positive cells (AID 1186). To be noted: hydroxyurea-induced phospho-Chk1 immunofluorescence imaging, higher = more signal.
Assay [16] in a line: inhibitors of hydroxyurea-induced Chk1 phosphorylation, primary screen, imaging, HeLa, phospho-Chk1 nuclear intensity (AID 1187). To be noted: hydroxyurea-induced phospho-Chk1 immunofluorescence imaging, higher = more signal.

SMILES strings stand for the structures. Active and inactive are the calls of the source. Unless noted, the rule behind the calls is not given here.

Chain of Dihydroorotate dehydrogenase (quinone), mitochondrial (Plasmodium falciparum (isolate 3D7)) (Q08210 whole entry, looked up): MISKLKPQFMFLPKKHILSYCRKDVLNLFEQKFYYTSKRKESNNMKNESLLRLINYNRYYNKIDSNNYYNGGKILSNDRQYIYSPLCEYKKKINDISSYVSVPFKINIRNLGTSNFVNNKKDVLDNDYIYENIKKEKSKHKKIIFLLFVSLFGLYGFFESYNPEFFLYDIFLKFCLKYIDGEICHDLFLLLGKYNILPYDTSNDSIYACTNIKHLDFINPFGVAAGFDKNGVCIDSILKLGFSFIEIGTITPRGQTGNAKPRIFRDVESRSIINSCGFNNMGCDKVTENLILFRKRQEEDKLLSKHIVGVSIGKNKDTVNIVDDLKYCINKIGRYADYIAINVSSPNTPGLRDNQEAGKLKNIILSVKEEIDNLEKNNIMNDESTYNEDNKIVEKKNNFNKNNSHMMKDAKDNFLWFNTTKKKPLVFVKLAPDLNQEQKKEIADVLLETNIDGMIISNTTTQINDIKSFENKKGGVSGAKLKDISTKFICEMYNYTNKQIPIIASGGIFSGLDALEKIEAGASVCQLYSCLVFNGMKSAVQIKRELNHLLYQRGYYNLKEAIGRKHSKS

Regarding `COCCn1c(C(=O)N2CCCC2)cc2c1C[C@H]1CN(C(=O)c3ccccc3)[C@@](Cc3ccccc3)(C(=O)OC)[C@@H]21`, the z-score is -0.171 in assay [1]; 0.859 (inactive) in [2]; -0.738 (inactive) in assay [3]; 0.535 (inactive) in [5]; 1.41 (inactive) in [6]; -0.16 (inactive) in assay [7]. Further, the z-score in [8] is -0.0447 (inactive); in [9] it was -0.923; in assay [13], -1.22; in assay [14] it was -6.05 (inactive); in assay [15] it was 0.206 (inactive); in [16] it was 0.412 (inactive). For the same molecule, the composite z-score was 0.132 (inactive) in assay [4], 0.369 in assay [10], 1.06 (inactive) in assay [11] and 0.857 in [12].

For the molecule `C=CCOC(=O)[C@H]1[C@@H]2C(=O)O[C@@H](c3ccccc3)[C@@H](c3ccccc3)N2[C@@H](c2ccc(OCCOC(=O)[C@@H]3C[C@@H]4C(=O)N[C@@H](CC(C)C)C(=O)N4[C@@H]3c3ccc(O)cc3)cc2)[C@]12C(=O)Nc1ccc(I)cc12`, the z-score in assay [1] was -1.11; in [2], 0.637 (inactive); in [3], -0.0917 (inactive); in assay [5] it was 2.94 (inactive); in assay [6] it was -0.628 (inactive); in assay [7], 0.214 (inactive). Besides, the z-score in assay [8] was 1.3 (inactive); in assay [9] it was 0.518; in assay [13], -1.79; in assay [14], 0.999 (inactive); in [15] it was -0.654 (inactive); in assay [16] it was 0.112 (inactive). The composite z-score in [4] is -1.41 (inactive); in assay [10] it was -0.0232; in assay [11], 1.47 (inactive); in [12], 0.788.

On to `COCC1=C([C@H](O)CCc2ccccc2)[C@H](CO)n2c(=O)n(-c3ccccc3)c(=O)n2C1`, for which the z-score in [1] is -0.236; in assay [2], -3.02 (inactive); in assay [3] it was 0.0444 (inactive); in assay [5] it was 0.188 (inactive); in assay [6], -1.94 (inactive); in [7] it was 1.19 (inactive). The z-score in assay [8] is 1.32 (inactive); in assay [9], 0.113; in assay [13] it was 0.0736; in assay [14], -3.09 (inactive); in assay [15] it was -0.48 (inactive); in assay [16] it was 1.51 (inactive). The composite z-score was -0.855 (inactive) in assay [4], -0.0848 in assay [10], 0.625 (inactive) in assay [11] and -0.0859 in [12].

In the case of `COC(=O)[C@@]1(CCS(=O)(=O)c2ccccc2)N=C(c2ccc(OCCCO)cc2)O[C@H]1c1ccccc1N=[N+]=[N-]`, the z-score was -0.705 in assay [1]; 0.905 (inactive) in [2]; -2.87 (inactive) in [3]; 0.246 (inactive) in [5]; 1.09 (inactive) in [6]; 0.399 (inactive) in assay [7]. Besides, the z-score in [8] is -1.12 (inactive); in assay [9], -1.64; in assay [13], -1.98; in [14], -3.19 (inactive); in assay [15] it was -0.305 (inactive); in [16], -0.0592 (inactive). Besides, the composite z-score in assay [4] was -0.279 (inactive); in assay [10], -0.0374; in [11] it was 1.61 (inactive); in assay [12], 0.79.

Turning to `COc1ccc(C#Cc2ccc3c(c2)[C@]2(C(=O)N3)[C@H](c3ccc(OCCO)cc3)N3[C@H](c4ccccc4)[C@H](c4ccccc4)OC(=O)[C@H]3[C@@H]2C(=O)O)cc1`, the z-score in [1] was 1.24; in assay [2], 1.85 (inactive); in assay [3] it was -0.103 (inactive); in assay [5] it was 2.25 (inactive); in [6], 1.73 (inactive); in assay [7], 1.22 (inactive). For the same molecule, the z-score was 0.0805 (inactive) in assay [8]; 0.149 in assay [9]; -1.31 in assay [13]; -5.36 (inactive) in assay [14]; 0.36 (inactive) in [15]; 0.273 (inactive) in assay [16]. In addition, the composite z-score in [4] was -12.9 (active); in [10], 0.158; in assay [11], -0.436 (inactive); in assay [12], 0.327.

For the molecule `C=CCC(OC(C)=O)[C@@H]1[C@@H](N(Cc2cc3ccccc3o2)C(=O)c2ccc(-c3ccccc3)cc2)c2cc(OCCCO)ccc2N1C(=O)c1ccc2ccccc2n1` (stereo partly drawn), the z-score was -0.0694 in assay [1]; 0.848 (inactive) in [2]; 0.943 (inactive) in assay [3]; 0.35 (inactive) in assay [5]; 0.913 (inactive) in assay [6]; 0.965 (inactive) in [7]. Moreover, the z-score is 0.553 (inactive) in assay [8]; 0.97 in assay [9]; -1.49 in [13]; -1.34 (inactive) in assay [14]; -0.203 (inactive) in assay [15]; -0.103 (inactive) in assay [16]. Moreover, the composite z-score in assay [4] was 0.706 (inactive); in [10], -0.0818; in assay [11], -0.341 (inactive); in assay [12], -0.317.

`C=C(COC)C(=O)CC[C@@H](OC(C)=O)c1ccc(OCCO)cc1`: the z-score in assay [1] is -0.487; in assay [2], -0.997 (inactive); in [3] it was -0.487 (inactive); in assay [5] it was 0.98 (inactive); in assay [6], 0.423 (inactive); in assay [7], -0.623 (inactive). In addition, the z-score in assay [8] is -0.432 (inactive); in [9], -0.781; in assay [13] it was -0.964; in assay [14] it was -4.63 (inactive); in assay [15], 0.0887 (inactive); in assay [16] it was 0.241 (inactive). Also, the composite z-score in [4] was -5.2 (inactive); in assay [10], -0.0848; in [11], 1.61 (inactive); in assay [12] it was 0.779.

Consider `CC(=O)c1ccc(C(O)C2C=CC3C(=O)N(C)C(=O)C3N2NC(=O)OC(C)(C)C)cc1` (stereo not drawn), for which the z-score in assay [1] was -1.69; in [2] it was 1.74 (inactive); in assay [3], -1.04 (inactive); in [5], 0.378 (inactive); in [6] it was 0.845 (inactive); in [7], -0.9 (inactive). Moreover, the z-score in assay [8] was -0.47 (inactive); in [9], -1.05; in assay [13], -0.29; in assay [14], -1.11 (inactive); in assay [15] it was 0.976 (inactive); in [16], 0.688 (inactive). In addition, the composite z-score in [4] was 0.625 (inactive); in assay [10], 0.155; in assay [11], 2.44 (inactive); in [12], 0.763.

For the origin of these results see PubChem BioAssay.
